Data published in PubChem BioAssay AID1259240 (Keith Lab, Institute of Cancer Science, University of …, 2017).
Active and inactive are the calls of the source. Cut-off read from the data, not from the text of the source: active = fold change mostly below about -2 (no sharp cut-off); inactive = mostly above about -1.8.

Test: modulation of TERT promoter-driven luciferase – cell-based, luciferase reporter, human, primary screen (AID 1259240)
Details: A2780 TERT promoter luciferase reporter, 16 h; at 20 µM, fold versus average of vehicle-only wells

Fold change, active:
CC(C)CNC(=O)CSc1nc(-c2cccs2)cc(C(F)(F)F)n1 -2.24, CCOC(=O)c1ccc(N2C(=O)c3n[nH]c(-c4ccco4)c3C2c2ccc(C)cc2)cc1 (stereo not given) -2.14, Nc1ccc(-c2nc3cc(N)c(Cl)cc3[nH]2)cc1 -4.84, CC1CCCC(NS(=O)(=O)c2cccc3cccnc23)C1C (stereo not given) -3.72, CN(C)c1ccc(/C=C2/SC(=S)NC2=O)cc1 -4.47, O=C(CSc1c2c(nc3cc(Cl)ccc13)CCCC2)Nc1nccs1 -3.17, COc1ccc2c(c1)OC13CCCCC1C2C(C(=O)c1ccccc1)C(=O)N3 (stereo not given) -2.84, COC(=O)c1ccc(CSc2nc(-c3ccco3)cc(C(F)(F)F)n2)o1 -2.77, Cc1ccc(OCc2nc(-c3ccc(-n4cccc4)cc3)no2)cc1C -2.34, CCOC(=O)C1CCN(c2cc(C)c(C#N)c3nc4ccccc4n23)CC1 -2.16

Fold change, inactive:
Cc1cccc(-c2c3c(=O)n(C)c(=O)n(C)c3c3c(C)nc4ccccc4n23)c1 1.21, CCOC(=O)N1CCC(Nc2c(N(C)C3CCCCC3)c(=O)c2=O)CC1 1.05, CC1CCCN(S(=O)(=O)c2cccc(-c3cn4cccnc4n3)c2)C1 (stereo not given) -1.53, CCN(Cc1ccccc1)C(=O)C1CCCN1S(=O)(=O)c1cccc2nsnc12 (stereo not given) 1.58, CCNc1nc(C(=O)O)nc(N2CCOCC2)n1 -1.25, Cc1ccc2nc(N3CCOCC3)c3nncn3c2c1 1.35, CCOC(=O)C1=C(CS(=O)(=O)c2ccc(F)c(Cl)c2)NC(=O)NC1c1ccc(Cl)cc1 (stereo not given) 1.33, CCN(CC)S(=O)(=O)c1ccc2c(c1)N(CC(=O)NC1CC1)C(=O)CO2 -1.73, COCCN1C(=O)C(=O)/C(=C(\O)c2ccc(C)cc2)C12C(=O)N(C)c1ccccc12 (stereo not given) -1.06, CCC(CO)NS(=O)(=O)c1ccc(OC)c(-c2nnc3c4ccccc4c(C)nn23)c1 (stereo not given) -1.69, CCOC(=O)c1c(CN2CCOCC2)oc2ccc(OC)cc12 -1.29, CN1CCN(C(=O)c2ccc3c(Cl)c4c(nc3c2)CCC4)CC1 1.03, Cc1c(Cl)cccc1NS(=O)(=O)c1cccc2cccnc12 -1.05, COc1cccc(NC2SC(=O)N(c3ccccc3)C2=O)c1 (stereo not given) 1.28, c1cncc(Cc2nnc(N3CCC4(CC3)OCCO4)c3ccccc23)c1 -1.13, CC(C)Oc1ccc(C2CC(=O)Nc3cc4c(cc32)OCCO4)cc1 (stereo not given) 1, O=C(CN1C(=O)COc2ccc(S(=O)(=O)N3CCOCC3)cc21)N1CCC2(CC1)OCCO2 1.48, NC(=O)c1ccc(N=c2oc3ccccc3cc2S(=O)(=O)c2ccccc2)cc1 1.06, CCOC(=O)C1CCN(c2c(Nc3ccc4c(c3)OCCO4)c(=O)c2=O)CC1 -1.02, CCNC(=O)CC1C(=O)N(c2ccc(F)cc2)C(=O)N1CCC(C)C (stereo not given) 1.24, Cc1nnc2ccc(N3CCC(C(N)=O)(N4CCCCC4)CC3)nn12 -1.03, Cn1c2ccccc2c2cnn(CC(=O)N3CCN(C4CCCCC4)CC3)c(=O)c21 -1.05, CCN1CCCC1CNC(=O)CN1C(=O)COc2ccc(S(=O)(=O)N3CCC(C)CC3)cc21 (stereo not given) 1.28, O=C(Cc1ccc(NC2=NC3CS(=O)(=O)CC3S2)cc1)NCc1ccco1 (stereo not given) -1.32, CCOC(=O)N1CCC(Nc2c(NC3CCCCC3C)c(=O)c2=O)CC1 (stereo not given) -1.05, COCCNc1cc(C)nc2c(-c3ccc(Cl)cc3)c(C)nn12 -1.07, COC(=O)CN1C(=O)C(O)(CC(=O)c2ccc(Br)cc2)c2ccccc21 (stereo not given) -1.49, CCOC(=O)CN1CC23C=CC(O2)C(C(=O)Nc2ccc(OCC)cc2)C3C1=O (stereo not given) 1.29, COc1ccc2c(=O)c(Oc3ccc(C)cc3)c(C(F)(F)F)oc2c1 -1.15

outcome, active:
Cc1ccccc1Nc1c(-c2ccccc2O)nc2cnccn12
